Only some compounds are listed: those with a hit (about 4.3% of all), similar ones and a draw of the others.
PfHsp40 rescue = rescue of PfHsp40-mediated yeast toxicity | 340,000 tested, 0.68% active | AID 504582 | growth rescue, % at 12.5 µM | S. cerevisiae expressing PfHsp40, growth rescue, ATP luminescence; in the data active = growth rescue above about 28%, passing the limit was not always enough; inconclusive = no clear call, values can overlap the other calls;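 note: yeast W303a lacking pdr1 and pdr3 grown in galactose medium; growth measured after three days at 30 °C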
MazF activator = increases E. coli MazEF RNase cleavage of RNA | activation, % at 20 µM | 350,000 tested, 0.32% active | FAM/BHQ RNA-DNA oligo cleavage fluorescence, 5 h | P0AE70; in the data active = activation above about 50%
Anthrax LF prot = anthrax lethal factor protease inhibition | P15917 | multiplex microsphere protease cleavage assay, LF | inhibition, % at 10 µM | 360,000 tested, 0.12% active
BoNT-A LC inh2 = inhibitors of Botulinum neurotoxin A light chain protease | multiplex microsphere protease substrate cleavage, flow cytometry | inhibition, % at 10 µM | 360,000 tested, 0.17% active | AID 588499
Bead autofluor = compound fluorescence in toxin protease inhibitor counterscreen; compound autofluorescence counterscreen, microsphere flow cytometry; active compounds read high; fluorescence intensity (test concentration not listed); 360,000 tested, 3.1% active; in the data active = fluorescence intensity above about 16000; inconclusive = no clear call, values can overlap the other calls
BoNT-F LC inh = blocks Botulinum neurotoxin F light chain protease. 360,000 tested, 0.22% active. inhibition, % at 10 µM. Multiplex microsphere protease cleavage assay, flow cytometry; in the data active = inhibition above about 35%, passing the limit was not always enough; inconclusive = no clear call, values can overlap the other calls
Each line names hits and unclear results; the compound was inactive in the other large screens. Cut-off read from the data, not from the text of the source, unless noted: active = inhibition above about 30%; inconclusive = no clear call, values can overlap the other calls; inactive = below that.

COc1cccc(-c2nnc(SCC(=O)OC(C)C)n2N)c1	Bead autofluor 19700
NS(=O)(=O)c1ccc(N2CCN(CCOc3ccc(Cl)cc3)CC2)nc1	none
CN(CC(=O)NCCCN1CCOCC1)S(=O)(=O)c1cc(Cl)ccc1Cl	none
Cc1cc(C)cc(N=c2c([N+](=O)[O-])nn(-c3cccc(Cl)c3)n2O)c1	Bead autofluor 22853
Cc1onc(-c2ccccc2)c1C(=O)NNC(=S)NC(=O)c1ccc2c(c1)OCO2	PfHsp40 rescue 48, BoNT-F LC inh inconclusive
COc1ccc(-n2sc3ccc(F)cc3c2=O)cc1	PfHsp40 rescue 125.5
Cc1ccccc1N=Nc1ccc(O)c2ncccc12	none
Cn1c(=O)[nH]c2cc3ccccc3cc21	BoNT-A LC inh2 inconclusive, Bead autofluor 19393
Cc1ccccc1-n1c(C)cc(/C=C(\C#N)C(=O)NCC2CCCO2)c1C (stereo unspecified)	PfHsp40 rescue 30
COC(CNC(=O)c1ccc(Cn2c(=S)[nH]c3cc4c(cc3c2=O)OCO4)cc1)OC	none
O=C(CCCn1c(=S)[nH]c2cc3c(cc2c1=O)OCO3)N1CCN(c2ccccn2)CC1	BoNT-A LC inh2 inconclusive, Bead autofluor 19027
Cn1c(=O)c(-c2cccc(Cl)c2)c(O)c2ccccc21	BoNT-F LC inh inconclusive
O=C1CCCc2cc3c(cc21)CCCC3	PfHsp40 rescue 33
COc1ccc(-n2c(/C=C(\C)O)nc(=O)c3c(C)cc(C)nc32)cc1	Bead autofluor 22184
COc1cccc(-c2nnc(SCCC(=O)O)n2C)c1	Bead autofluor 23530
CCCc1cc(=O)oc2c(CNc3ccc(OCC)cc3)c(O)ccc12	PfHsp40 rescue 48
Cc1ccc(S(=O)(=O)N2CCOCC2)cc1NC(=O)COC(=O)c1ccc(Br)cc1	none
CCOc1ccc(C(=O)N2CCCC(c3nc(-c4cccs4)no3)C2)cc1 (stereo unspecified)	none
Cn1c(C(=O)N2CCN(Cc3ccc4c(c3)OCO4)CC2)cc2sccc21	Bead autofluor 16552
COc1ccc(CC(=O)N(CCC2=CCCCC2)c2c(N)n(Cc3ccccc3)c(=O)[nH]c2=O)cc1OC	none
COc1ccccc1C(=O)Nc1ccc2c(c1)nc(CCNC(=O)c1ccccc1)n2C	none
CCOc1ccc(NC(=O)NC2CCCCCCC2)cc1	none
COc1cc(/C=C2\SC(=S)N(NS(=O)(=O)c3ccccc3)C2=O)cc(OC)c1OC	PfHsp40 rescue 41
CCOC(=O)CC1C(=O)NCCN1C(=O)COc1ccc(C(C)(C)C)cc1 (stereo unspecified)	none
O=c1[nH]cc(S(=O)(=O)N2CCN(c3ccccc3F)CC2)c(=O)[nH]1	none (no result: PfHsp40 rescue)
CC(=O)Nc1ccc(S(=O)(=O)N(C)CC(=O)OCC(=O)NCc2ccco2)cc1	none (no result: Anthrax LF prot, BoNT-A LC inh2, Bead autofluor, BoNT-F LC inh)
Cn1c2ccc(F)cc2c2nc3ccccc3nc21	PfHsp40 rescue inconclusive, MazF activator 111, BoNT-F LC inh inconclusive
CN1CCCC1CCNC1C2CC3CC(C2)CC1C3 (stereo unspecified)	Bead autofluor 16148
Cc1ccc(Cn2cc(CN3CC(N4CCN(Cc5ccccc5F)CC4)CS3(=O)=O)nn2)cc1 (stereo unspecified)	none (no result: PfHsp40 rescue, MazF activator)
COc1ccc(Cn2nnnc2C(c2cc3ccc(OC)cc3[nH]c2=O)N2CCC(C)CC2)cc1 (stereo unspecified)	Bead autofluor 31718
COc1ccccc1NC(c1cccnc1)c1ccc2cccnc2c1O (stereo unspecified)	none
CN(C)S(=O)(=O)c1ccc(C(=O)N(c2ccccn2)c2ccccn2)cc1	Bead autofluor 22500
CCC12CSc3nc(Cl)ccc3N1C(=O)C(=O)N2C (stereo unspecified)	Anthrax LF prot inconclusive, BoNT-F LC inh 40 (no result: PfHsp40 rescue)
CCCc1nc2scc(-c3ccccc3)c2c(=O)n1N	Bead autofluor 23965
COC(=O)CNC(=O)CNC(=O)Nc1ccccc1	BoNT-A LC inh2 inconclusive, Bead autofluor 19345
N#CCc1ccc(NS(=O)(=O)c2cccs2)cc1	Bead autofluor 16560
CCCOc1ccc(-c2nnn(CC(=O)OCC)n2)cc1	Bead autofluor 22991
Cc1noc(C)c1COc1ccc(C(=O)Nc2ncccc2O)cc1	none
COc1cc(C(=O)C(=O)c2ccc(OC)c(OC)c2)ccc1O	none
O=C1C[C@@H]2C(=O)N(c3ccccc3)C(=O)[C@@H]2[C@@H]2CN(S(=O)(=O)c3ccccc3)[C@@H](c3ccccc3)[C@H]12	none (no result: PfHsp40 rescue, MazF activator)
CCCc1cc2c(=O)c(-c3nc4ccccc4s3)c(COCC(=O)O)oc2cc1O	MazF activator 60
CSc1sc(C(=O)NNC(C)=O)c2c1C=CCC2	none (no result: PfHsp40 rescue, Anthrax LF prot, BoNT-A LC inh2, Bead autofluor, BoNT-F LC inh)
CSC1=C(C#N)C(c2sccc2C)CC(=O)N1 (stereo unspecified)	none
CC(C)c1ccc2c(c1)C1(NN=C(c3ccccc3)S1)C(=O)N2 (stereo unspecified)	PfHsp40 rescue 41.3
CC(=O)c1c(O)cc(C)n(Nc2nc(C)cc(C)n2)c1=O	BoNT-A LC inh2 inconclusive, Bead autofluor 21656
COc1ccc(S(=O)(=O)NC(=O)C2(C)CCN2C(=O)Cc2cccc3ccccc23)cc1 (stereo unspecified)	none (no result: PfHsp40 rescue, MazF activator)
CCOC(=O)c1ccccc1NC(=O)COC(=O)CN1C(=O)NC2(CCCC2)C1=O	none
CCCNC(=O)C1(C)CCN1C(=O)c1cc(C)n(C)n1 (stereo unspecified)	none (no result: PfHsp40 rescue, MazF activator)
CCOc1ccc(C(=O)Nc2cnn(Cc3ccc(Cl)c(Cl)c3)c2)cc1	Bead autofluor 16229
NC(=O)c1cc2ccc(O)cc2oc1=NCc1ccccc1	MazF activator 785
COc1ccc(-c2cc(=O)oc3c(C)c(O)c(CN(C)C)cc23)cc1	PfHsp40 rescue 45
N#CCCN(Cc1ccccc1)C(=S)NC(=O)c1ccccc1	BoNT-A LC inh2 inconclusive, Bead autofluor 21936
N#Cc1c(NC(=O)CSc2ncn[nH]2)sc2c1CCCCC2	BoNT-A LC inh2 inconclusive, Bead autofluor 22487
C/C(Cl)=C/CSc1nnc2n(N)c(=O)c3ccccc3n12	Bead autofluor 23180
CNc1cncc(-c2cccc(C(=O)NC3CC3)c2)n1	none (no result: PfHsp40 rescue, MazF activator)
FC(F)(F)C(F)(F)C(F)(F)c1nc2nc(Cl)c(Cl)nc2[nH]1	none (no result: PfHsp40 rescue)
CCOC(=O)c1ccc(N=C(c2ccccc2)c2c(O)n(C)c(=O)n(C)c2=O)cc1	Anthrax LF prot 31, BoNT-F LC inh inconclusive
O=C(NCC1CC1(Cl)Cl)Nc1ccc(Cl)c(Cl)c1 (stereo unspecified)	PfHsp40 rescue 303.8
CN(C)c1cc(C(F)(F)F)nc(-c2ccccn2)n1	Bead autofluor 16157

Screening data deposited in PubChem by several laboratories.
